# Bioassay records from PubChem.
# SARS PLpro yeast = SARS-CoV PLP inhibition in yeast | 330,000 compounds, 0.19% hits | AID 485353 | S. cerevisiae expressing SARS-CoV PLpro, growth rescue | Potency, µM (highest dose often 32.9 µM), for inactives: at the highest dose activity, positive = growth rescue, most hits filed as activators; calls by dose curve; further: potency means the concentration at half of the fitted maximal effect; 0% is about no effect; nearly all actives have a fitted effect of over 55% in size
# Sm TGR inh = S. mansoni TGR enzyme inhibition; Q962Y6; purified TGR, DTNB reduction, TNB absorbance 405 nm; Potency, µM (highest dose often 114 µM), for the others: at the highest dose activity change, negative = inhibition, actives largely listed as inhibitors; 360,000 compounds, 3% hits; AID 485364; further: potency means the concentration at half of the fitted maximal effect; on the % scale 0 is the no-effect control and ±100 the full control effect; nearly all actives have a fitted effect of over 60% in size
#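 TGR 20 nM + NADPH 100 uM (dispensed conc.), cpd preinc 15 min RT; start with NADPH (500 uM addition) then DTNB (15 mM addition). Kinetic TNB absorbance, 405 nm filter. Four-parameter Hill fit across titration.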
# HCV inh = inhibitors of hepatitis C virus infection; Huh7.5.1 HCVcc-Cre infection, luciferase reporter, 44 h; Potency, µM (series often up to 41.8 µM), for the others: at the highest dose activity change, negative = inhibition, usual class: inhibitors; 340,000 compounds, 3.4% hits; further: potency means the concentration at half of the fitted maximal effect; on the % scale 0 is the no-effect control and ±100 the full control effect
#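 Infectious HCVcc-Cre (~0.5 moi) was added to cells just after compound, with cells seeded 4 h earlier at 1,000 per well. Luciferase activity after 44 h culture reported infection; substrate was incubated 15 min at room temperature before reading.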
# Pf growth 96h = inhibits malaria parasite growth, 96 h; P. falciparum luciferase reporter growth, 96 h; Potency, µM (titrated, usually from 28.7 µM), for the others: at the top dose activity change, negative = inhibition, hits mostly inhibitors; 320,000 compounds, 6.9% hits; further: potency means the concentration at half of the fitted maximal effect; on the % scale 0 is the no-effect control and ±100 the full control effect
#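 Delayed-death screen, second-generation endpoint: infected erythrocytes, 2% hematocrit, 0.05% parasitemia final; 96 hours at 37 C, 5% CO2; luciferase detection reagent; luminescence decrease equals reduced growth.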
# HCMV inh = blocks human cytomegalovirus replication. HFF cells, HCMV-luciferase reporter, 72 h; stronger effect = lower value. activity change, negative = inhibition, % at 57.5 µM. 410,000 compounds, 4.5% hits. AID 1259415; in the data active means activity change below about -60%; inconclusive means no clear call, values can overlap the other calls; inactive means above about -39%; further: on the % scale 0 is the no-effect control and ±100 the full control effect
#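 Human foreskin fibroblasts infected with luciferase-reporter HCMV at MOI 1 PFU/cell, compounds at two doses. Luciferase measured 72 h post infection; normalized to buffer-only basal and Salinomycin (10uM) controls.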
# Pf growth 48h = inhibits P. falciparum growth in the first generation, 48 h; P. falciparum luciferase growth in erythrocytes, 48 h; Potency, µM (doses to about 28.7 µM), without a hit: at the highest dose activity change, negative = inhibition, usual class: inhibitors; 310,000 compounds, 5.9% hits; AID 504832; further: potency means the concentration at half of the fitted maximal effect; on the % scale 0 is the no-effect control and ±100 the full control effect
#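 Luciferase-expressing P. falciparum in infected erythrocytes (2% hematocrit, 0.1% parasitemia final) in RPMI 1640/0.5% Albumax were exposed to compound for 48 hours at 37 C, 5% CO2; growth read as luminescence.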
# * hit, by the source's call; ? = inconclusive; . = no result given; [ ] = remark or other dose. The list is not random: actives were taken first. Their share in the collection is about 15%. Unless noted, the call rests on the fitted dose curve; in most records, active means well fitted curve in the direction sought with a large enough effect; inconclusive means small, poorly fitted or top-dose-only effect, or another doubt; inactive means no such curve, though single readings can be large; an effect the other way counts as inactive or inconclusive.
SMILES,SARS PLpro yeast,Sm TGR inh,HCV inh,Pf growth 96h,HCMV inh,Pf growth 48h
CC(C)OCCCNC(=O)c1ccc2c(c1)NC(=O)c1ccccc1S2,1.9%,-26.1%,?,1.7%,?,3.7µM*
CCC(=O)N1CCc2cc(CNC(=O)Cc3ccc(OC)c(OC)c3)ccc21,.,?,.,.,-25.3,.
O=[N+]([O-])c1cc(Cl)cc(/C=N/Nc2nc3ccccc3s2)c1O,-4.3%,-2.1%,11.2µM*,43.8%,33.4,52.0%
COC(=O)c1cc(NCc2ccc3c(c2)OCO3)ccc1N1CCOCC1,0.8%,50.1µM*,-16.2%,6.8%[5.75 µM],32.8,-13.4%
CN(CCCNC(=O)Cn1c(=O)c2cccn2c2ccccc21)Cc1ccccc1,1.3%,-15.7%,-7.6%,?,-88.3*,-9.5%
COc1c(Cl)cc(-c2noc(C)c2C(=O)NCc2ccccc2)cc1Cl,15.9%,2.6%,-7.4%,?,-68.3*,.
Cc1cccc(N2CCN(C(=O)C3CCCN(S(=O)(=O)c4ccc(Br)s4)C3)CC2)c1C (stereo unspecified),.,5.4%,.,.,-61.7*,.
CC(C)Oc1cccc(Nc2nccc3c2cc(-c2ccc(C(=O)N(C)C)cc2)n3C)c1,.,.,.,.,23.5,.
CN(C)c1ccc(N/C=C/C(=O)C(C)(C)C)cc1,-15.4%,-24.8%,?,.,26.6,2.33µM*
N=c1c2c(ncn1CCN1CCOCC1)Oc1ccc3ccccc3c1C2c1ccccc1 (stereo unspecified),-13.9%,5.0%,5.9%,4.65µM*,6.6,.
O=C(N/C(=C/c1ccc(Cl)cc1)c1nc2ccccc2[nH]1)c1ccco1,2.5%,0.0%,10.8%,214.4%,-21.8,6.2%
C(=N\Nc1nc2ccccc2s1)/c1ccccn1,-6.7%,1.6%,1.78µM*,-100.1%,-97.3*,-81.1%
COc1cccc(Cn2c(NCC(C)C)nc3c2c(=O)n(C)c(=O)n3C)c1,-22.1%,-17.6%,10.0%,?,0.9,?
COc1ccc(N/N=C(/C)c2cnnc(-c3ccccc3)n2)cc1,-27.3%,-8.4%,-6.2%,0.37µM*,?,?
CCC(C(=O)OCC(=O)N1C(C)CCCC1C)c1ccccc1 (stereo unspecified),-0.5%,11.0%,-15.0%,13.6%,23.8,-11.1%
COc1cc(NC(=O)OCc2ccccc2)c2ncccc2c1,.,.,14.1µM*,.,5.6,.
COc1ccc(C2=CC3=C(Br)C(=O)C(C)(OC(=O)c4cccs4)C(=O)C3=CO2)cc1 (stereo unspecified),.,.,-22.8%,.,22.5,.
COc1ccc(NC(=O)COc2ccccc2C)cc1S(=O)(=O)N1CCCCC1,-1.9%,0.9%,8.91µM*,?,-27.0,-18.7%
O=C(N[C@H]1CC[C@H](CCNC(=O)C2CC2)O[C@@H]1CO)c1ccccn1,.,.,.,.,80.4,.
C[C@@H]1CC=C[C@H]2[C@H]1C(=O)N(Cc1ccccc1)[C@H]2c1ccc(F)c(Br)c1,-20.0%,-14.9%,.,-6.8%,.,?
CCc1ccccc1N(C(=O)CCC(=O)Nc1cc(C)on1)C(C(=O)NC1CCCC1)c1ccco1 (stereo unspecified),-2.8%,0.0%,?,27.3%,-5.5,9.28µM*
CCOC(=O)CNC(=O)CSc1nnc(NC(=O)c2ccc(S(=O)(=O)N3CCOCC3)cc2)s1,-6.2%,0.1%,.,31.5%,-5.0,2.5%
CN(C)CCNC(=O)C(C(=O)c1ccc(F)cc1)n1ccccc1=O (stereo unspecified),-0.9%,-23.5%,26.8%,?,8.0,39.6%
Cc1cc(-c2ccc(C(C)C)c(S(=O)(=O)N3CCOc4ccccc43)c2)on1,1.7%,-3.3%,?,19.3%,-64.3*,14.7µM*
O=C(O)CCC(=O)N1N=C(c2ccc(Br)cc2)CC1c1ccc(Br)cc1 (stereo unspecified),6.9%,?,-1.3%,?,-33.4,0.0%
SMILES,SARS PLpro yeast,Sm TGR inh,HCV inh,Pf growth 96h,HCMV inh,Pf growth 48h
Cc1ccsc1C(=O)Nc1cc(Cl)ccc1-n1cncn1,.,.,7.08µM*,.,52.1,.
CN(C(=O)COC(=O)c1ccc(=O)n(Cc2ccccc2)n1)C1CCCCC1,-2.0%[6.58 µM],7.7%,-7.6%,0.4%,-24.3,4.9%
O=C(OCc1cn([C@H]2C[C@H](c3ccccc3)N(Cc3cccs3)C[C@@H]2O)nn1)c1ccccc1,.,.,.,.,11.0,.
O=C(Cn1nc(Cl)nc1Cl)c1ccc([N+](=O)[O-])cc1,-0.3%,?,5.1%,2.94µM*,-14.8,13.1µM*
CCOC(=O)c1cc(C(C)(C)C)oc1CN,-0.8%,-6.0%,-1.0%,.,0.6,?
CC(=O)[C@H]1CC[C@H]2[C@@H]3C=CC4=CC(=O)CC[C@@]4(C)[C@H]3CC[C@]12C,.,.,.,-19.5%[12.8 µM],.,-12.0%[12.8 µM]
COc1ccc(CNc2ncnc3sccc23)cc1OC,3.2%,6.8%,6.31µM*,-12.8%,-10.2,-19.9%
C=CCn1c(N)c(C(=O)OC(C)CC)c2nc3ccccc3nc21 (stereo unspecified),-6.5%,-1.1%,?,.,-4.3,10.4µM*
CCC(Sc1nc2ccncc2[nH]1)C(=O)Nc1cc(C)ccc1C (stereo unspecified),.,0.9%,.,.,-10.8,.
CC1CN(S(=O)(=O)c2cccc(C(=O)Nc3ccccc3N3CCOCC3)c2)CC(C)O1 (stereo unspecified),-0.5%,1.8%,?,?,?,13.1µM*
O=C(CCC(=O)c1ccc(Oc2ccccc2)cc1)Nc1cccc(Cl)c1,19.7%,-3.3%,0.8%,5.86µM*,14.1,9.9%
COCCNCC(=O)Nc1nc(C)cs1,-0.1%,-5.5%,7.3%,25.4%,-14.9,15.2%
O=C1C=C(c2ccc(CO)cc2)C[C@@H](c2ccc3c(c2)OCO3)C1,-5.1%,1.1%,-0.3%,?,26.8,-20.2%
CSc1nnc(-c2cccc(NC(=S)NN)c2)o1,-1.6%,-10.1%,-13.8%,79.2%,-66.0*,?
COc1nnc(-c2ccc(C)c(S(=O)(=O)NC(C)C)c2)c2ccccc12,1.5%,-12.1%,-13.6%,2.62µM*,.,.
Cc1nc(N2CCCCC2)sc1C(=O)c1ccc(SCCO)c([N+](=O)[O-])c1,0.9%,1.7%,1.12µM*,3.7%,?,-12.2%
